Measurements reported in PubChem BioAssay AID1159580 (chemical genetic matrix, 2015).
In all, about 5,500 compounds went through this assay and about 2,000 (36%) were called active. About 18% were inconclusive and are not listed. No stated cut-off is given here; in the data, active means normalized growth mostly below about 0.91 (no sharp cut-off); inconclusive means no clear call, values can overlap the other calls; inactive means mostly above about 0.92. The list shows a part of the results.

Assay: chemical genetic growth profiling, strain panel (AID 1159580);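 further: tested at 20 µM; growth read once vehicle control cultures reached saturation at 30 °C; 1 = growth at the plate median or of vehicle wells; lower values mean less growth of the strain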
Settings: growth OD

Measured: normalized growth

NNC(=O)c1ccncc1
inactive: S. cerevisiae deletion strains, locus YJR075W, strain HOC1, hits give low values 1.01 | S. cerevisiae deletion strains, locus YKL009W, strain mrt4, hits give low values 0.98 | S. cerevisiae deletion strains, locus YKL068W, hits give low values 0.992 | S. cerevisiae deletion strains, locus YKL085W, strain MDH1 (second series), hits give low values 0.991 | S. cerevisiae deletion strains, locus YKL085W, strain MDH1, hits give low values 0.991 | S. cerevisiae deletion strains, locus YKL160W, strain elf1, hits give low values 1.04 | S. cerevisiae deletion strains, locus YKL190W, strain CNB1, hits give low values 0.992 | S. cerevisiae deletion strains, locus YKR001C, strain vps1, hits give low values 0.993 | S. cerevisiae deletion strains, locus YKR026C, strain gcn3, hits give low values 1.01 | S. cerevisiae deletion strains, locus YKR091W, strain srl3, hits give low values 1 | S. cerevisiae deletion strains, locus YLL001W, strain dnm1, hits give low values 1.03 | S. cerevisiae deletion strains, locus YLL026W, hits give low values 1.03 | S. cerevisiae deletion strains, locus YLL041C, strain sdh2, hits give low values 1 | S. cerevisiae deletion strains, locus YLR027C, strain aat2, hits give low values 1.03 | S. cerevisiae deletion strains, locus YLR039C, strain RIC1, hits give low values 1.05 | S. cerevisiae deletion strains, locus YLR058C, strain SHM2, hits give low values 1.01 | S. cerevisiae deletion strains, locus YLR102C, strain apc9, hits give low values 0.998 | S. cerevisiae deletion strains, locus YLR113W, strain HOG1, hits give low values 1.01 | S. cerevisiae deletion strains, locus YLR221C, strain rsa3, hits give low values 0.986 | S. cerevisiae deletion strains, locus YLR258W, strain gsy2, hits give low values 0.99 | S. cerevisiae deletion strains, locus YLR262C, strain YPT6 (second series), hits give low values 1.03 | S. cerevisiae deletion strains, locus YLR262C, strain YPT6, hits give low values 1.01 | S. cerevisiae deletion strains, locus YLR268W, strain sec22, hits give low values 0.991 | S. cerevisiae deletion strains, locus YLR320W, strain mms22, hits give low values 0.986 | S. cerevisiae deletion strains, locus YLR330W, strain CHS5, hits give low values 1.01 | S. cerevisiae deletion strains, locus YLR342W, strain FKS1 (second series), hits give low values 1.01 | S. cerevisiae deletion strains, locus YLR342W, strain FKS1, hits give low values 1.02 | S. cerevisiae deletion strains, locus YLR357W, strain rsc2, hits give low values 0.998 | S. cerevisiae deletion strains, locus YLR370C, strain arc18, hits give low values 1.02 | S. cerevisiae deletion strains, locus YLR371W, strain rom2, hits give low values 0.988 | S. cerevisiae deletion strains, locus YLR384C, strain iki3, hits give low values 1.01 | S. cerevisiae deletion strains, locus YLR418C, strain cdc73, hits give low values 0.964 | S. cerevisiae deletion strains, locus YML016C, strain PPZ1, hits give low values 1.01 | S. cerevisiae deletion strains, locus YML032C, strain rad52, hits give low values 0.995 | S. cerevisiae deletion strains, locus YML120C, strain ndi1, hits give low values 1.06 | S. cerevisiae deletion strains, locus YML124C, strain tub3, hits give low values 0.988 | S. cerevisiae deletion strains, locus YMR058W, strain fet3, hits give low values 1.04 | S. cerevisiae deletion strains, locus YMR078C, strain ctf18, hits give low values 1 | S. cerevisiae deletion strains, locus YMR125W, strain sto1, hits give low values 1.02 | S. cerevisiae deletion strains, locus YMR129W, hits give low values 1 | S. cerevisiae deletion strains, locus YMR205C, strain PFK2, hits give low values 1.03 | S. cerevisiae deletion strains, locus YMR223W, strain ubp8, hits give low values 0.974 | S. cerevisiae deletion strains, locus YMR231W, strain pep5, hits give low values 0.995 | S. cerevisiae deletion strains, locus YMR307W, strain GAS1, hits give low values 0.997 | S. cerevisiae deletion strains, locus YNL067W, strain RPL9B, hits give low values 0.996 | S. cerevisiae deletion strains, locus YNL071W, strain lat1, hits give low values 0.996 | S. cerevisiae deletion strains, locus YNL153C, strain GIM3, hits give low values 1.01 | S. cerevisiae deletion strains, locus YNL183C, strain NPR1, hits give low values 0.948 | S. cerevisiae deletion strains, locus YNL209W, strain ssb2, hits give low values 1 | S. cerevisiae deletion strains, locus YNL233W, strain BNI4, hits give low values 1.01 | S. cerevisiae deletion strains, locus YNL248C, strain rpa49, hits give low values 0.988 | S. cerevisiae deletion strains, locus YNL250W, strain rad50, hits give low values 0.977 | S. cerevisiae deletion strains, locus YNL271C, strain bni1, hits give low values 0.985 | S. cerevisiae deletion strains, locus YNL298W, strain CLA4, hits give low values 0.986 | S. cerevisiae deletion strains, locus YNL307C, strain MCK1, hits give low values 0.995 | S. cerevisiae deletion strains, locus YNL322C, strain KRE1 (second series), hits give low values 1.02 | S. cerevisiae deletion strains, locus YNR049C, strain mso1, hits give low values 1.01 | S. cerevisiae deletion strains, locus YNR052C, strain pop2, hits give low values 1 | S. cerevisiae deletion strains, locus YOL012C, strain htz1 0.873 | S. cerevisiae deletion strains, locus YOL147C, strain pex11, hits give low values 0.994 | S. cerevisiae deletion strains, locus YOR001W, strain rrp6, hits give low values 1.03 | S. cerevisiae deletion strains, locus YOR061W, strain CKA2, hits give low values 1.02 | S. cerevisiae deletion strains, locus YOR069W, strain VPS5, hits give low values 1 | S. cerevisiae deletion strains, locus YOR070C, strain gyp1, hits give low values 1 | S. cerevisiae deletion strains, locus YOR080W, strain dia2, hits give low values 1.01 | S. cerevisiae deletion strains, locus YOR083W, strain WHI5, hits give low values 1 | S. cerevisiae deletion strains, locus YOR106W, strain vam3, hits give low values 1.04 | S. cerevisiae deletion strains, locus YOR136W, strain idh2, hits give low values 0.998 | S. cerevisiae deletion strains, locus YOR144C, strain elg1, hits give low values 0.994 | S. cerevisiae deletion strains, locus YOR184W, strain ser1, hits give low values 0.981 | S. cerevisiae deletion strains, locus YOR231W, strain MKK1, hits give low values 0.992 | S. cerevisiae deletion strains, locus YOR265W, strain rbl2, hits give low values 1.01 | S. cerevisiae deletion strains, locus YOR270C, strain vph1, hits give low values 1 | S. cerevisiae deletion strains, locus YOR290C, strain snf2, hits give low values 0.965 | S. cerevisiae deletion strains, locus YOR316C, strain cot1, hits give low values 0.997 | S. cerevisiae deletion strains, locus YPL051W, strain arl3, hits give low values 1.02 | S. cerevisiae deletion strains, locus YPL055C, strain LGE1, hits give low values 1.01 | S. cerevisiae deletion strains, locus YPL078C, strain atp4, hits give low values 1.06 | S. cerevisiae deletion strains, locus YPL106C, strain sse1, hits give low values 1.01 | S. cerevisiae deletion strains, locus YPL240C, strain hsp82, hits give low values 1.02 | S. cerevisiae deletion strains, locus YPL256C, strain CLN2, hits give low values 0.966 | S. cerevisiae deletion strains, locus YPR119W, strain clb2, hits give low values 0.987 | S. cerevisiae deletion strains, locus YPR141C, strain kar3, hits give low values 0.99 | S. cerevisiae deletion strains, locus YPR163C, strain tif3, hits give low values 0.987 | S. cerevisiae deletion strains, locus YPR167C, strain met16, hits give low values 0.981 | S. cerevisiae deletion strains, strain wtn01, hits give low values 0.98 | S. cerevisiae strains, strain wild type, hits give low values 1
